The full list was thinned out, with hits kept by preference.
VACV mCherry inh: inhibitors of vaccinia virus infection (mCherry reporter signal) | Vaccinia virus mCherry reporter infection, fluorescence | Potency, µM (series often up to 36.5 µM), for inactives: at the top dose activity change, negative = inhibition, most hits filed as inhibitors | 310,000 tested, 0.63% active; calls by dose curve; tested in A549 cells; also: potency is read from the fitted curve at half-maximal effect; % is scaled to controls: 0 for no effect and ±100 for the full control effect; nearly all actives have a fitted effect of over 35% in size
Vaccinia Venus: inhibitors of vaccinia virus (Venus reporter); Vaccinia virus Venus reporter expression, fluorescence; Potency, µM (titrated, usually from 36.5 µM), for the others: top-dose activity change, negative = inhibition, most hits filed as inhibitors; 330,000 tested, 0.46% active; AID 720580; calls by dose curve; tested in A549 cells; also: potency is read from the fitted curve at half-maximal effect; % is scaled to controls: 0 for no effect and ±100 for the full control effect; nearly all actives have a fitted effect of over 30% in size
CHX counter: counter-screen hit for Shiga toxin inhibitors, cycloheximide. max response, %. cell reporter, cycloheximide protein synthesis inhibition counterscreen. 300,000 tested, 12% active; in the data active = max response mostly above about 13%, no sharp cut-off; inactive = mostly below about 14%; also: read at 38.3 µM for the half of the compounds with a filed dose; 0% is about no effect
LASV entry inh: blocks Lassa virus binding to or entry into cells; Lassa virus pseudotype entry inhibition, cell reporter; 300,000 tested, 1.2% active; Potency, µM (series often up to 37.9 µM), without a hit: at the top dose activity change, negative = inhibition, usual class: inhibitors; AID 540256; calls by dose curve; tested in HEK293 cells; also: potency is read from the fitted curve at half-maximal effect; % is scaled to controls: 0 for no effect and ±100 for the full control effect; nearly all actives have a fitted effect of over 50% in size
Shiga inhibitor: Shiga toxin inhibition. Vero cells, Shiga toxin protein synthesis inhibition reporter. inhibition, % at 38.7 µM. AID 2315. 290,000 tested, 9.2% active; in the data active = inhibition mostly above about 28%, no sharp cut-off; inactive = mostly below about 43%; also: 0% is about no effect
Marburg entry inh: inhibitors of Marburg virus binding or cell entry. Marburg virus pseudotyped entry inhibition, cell reporter. AID 540276. Potency, µM (series often up to 37.8 µM), without a hit: top-dose activity change, negative = inhibition, actives largely listed as inhibitors. 300,000 tested, 1.8% active; calls by dose curve; tested in HEK293 cells; also: potency is read from the fitted curve at half-maximal effect; % is scaled to controls: 0 for no effect and ±100 for the full control effect
The depositor's hits bear a star; i = inactive; ? = inconclusive; · = no result given; [ ] = dose if it differs, or a comment.

SMILES	VACV mCherry inh	Vaccinia Venus	CHX counter	LASV entry inh	Shiga inhibitor	Marburg entry inh
CCCCOc1ccc(N(CC(=O)NCc2ccccc2)C(=O)c2csnn2)cc1	-22%	-12%	27	-14%	30*	10%[46.1 µM]
CCOc1ccc(-c2nc(-c3ccccc3)no2)cc1OCC	-13%	-5%	29*	·	70*	·
COc1ccc(C)cc1NC(=O)n1ncc2c(C)cccc21	·	·	6	·	-1	·
Cc1ccc(-n2nc3cc(C)c(N)cc3n2)cc1	·	-21%	53*	13µM*	96*	?
O=S(=O)(c1ccc(Cl)cc1)N1c2ccccc2Oc2nc3ccccc3nc21	-1%	-12%	8	-11%	21	-9%
CCOc1ccccc1N(CC(=O)NC1CCCCC1)C(=O)CCC(=O)Nc1nccs1	-14%	-6%	-4	4%	-12	-6%[46.1 µM]
Cn1cc(P(=S)(N2CCOCC2)N2CCOCC2)cc1P(=S)(N1CCOCC1)N1CCOCC1	-3%	-14%	-1	-1%[46.1 µM]	-11	6%[46.1 µM]
COc1ccc(-c2cn3cc([N+](=O)[O-])ccc3n2)cc1OC	i	-7%	41*	·	80*	·
COc1ccc(-c2cc(C(=O)NC3CCCCC3)no2)cc1OC	-9%	-1%	-3	0%[46.1 µM]	4	7%[46.1 µM]
COC(=O)c1cnn(-c2cc(Oc3ccccc3)ncn2)c1N	·	-6%	23*	?	27	2%
COc1cc(-c2nnc(SCc3cc(=O)oc4cc(C)ccc34)o2)cc(OC)c1OC	?	-26%	29*	-12%	63	-34%
CCCSc1nnc(NC(=O)Nc2ccccc2OC)s1	·	·	34*	·	96*	·
COc1cc(C(=O)Nc2cc(C)c(O)c(-c3nc4cc(Cl)ccc4o3)c2)cc(OC)c1OC	?	?	·	-5%[46.1 µM]	·	?
COc1ccc(N(CC(=O)NCCc2ccc(C)cc2)S(=O)(=O)c2c(C)nn(C)c2C)cc1	-5%	-5%	·	-3%[46.1 µM]	·	9%[46.1 µM]
O=C(CN1C(=O)S/C(=C\C=C\c2ccccc2)C1=O)NC1CCS(=O)(=O)C1 (configuration not stated)	·	·	48*	·	46*	·
Cc1cccc(NC(=S)/N=C(\N)Nc2nc(C)c3cc(C)ccc3n2)c1	?	-17%	-2	-15%	-5	?
CN(C)c1ccc(C(=O)OCC(=O)NCCC2=CCCCC2)cc1	i	-10%	1	?	10	-8%[46.1 µM]
CC(C)Oc1ccc(-c2cc(C(=O)NCCN3CCOCC3)c3ccccc3n2)cc1	-5%	-2%	30*	-11%	61	-5%
Cc1ccc(NNC(=O)c2sccc2Cl)c(C)c1	i	-16%	·	·	·	·
Cc1cc(C)cc(C(=O)NCCn2cc(C(=O)N3CCSCC3)nn2)c1	-17%	-19%	·	·	·	·
Cc1ccc(Nc2cc(C)nn2-c2nc(C)cc(=O)[nH]2)cc1	2.2µM*	?	10	1.6µM*	-16	2.8µM*
O=C(O)c1ccccc1-c1ccccc1C(=O)Nc1ccc(F)cc1	-10%	-4%	-1	-16%	-7	1%
COc1ccc(-c2nc3cc(F)ccc3cc2CN(C(=O)c2cccs2)C2CC2)cc1	i	-11%	·	·	·	·
COc1ccc(N2CCN(c3n[nH]c(N)n3)CC2)cc1	-8%	-2%	6	-2%	-3	10%[46.1 µM]
C=C(C)c1cccc(C(C)(C)NC(=O)Nc2cc(C)ccn2)c1	-11%	-25%	30*	?	92*	?
SMILES	VACV mCherry inh	Vaccinia Venus	CHX counter	LASV entry inh	Shiga inhibitor	Marburg entry inh
CN(C)c1ccc(/C=C/c2cc[n+](C)c3ccccc23)cc1	i	i	27*	?	25	7.9µM*
Cc1ccc2c(CC(=O)Nc3ccc4nc(N5CCOCC5)sc4c3)coc2c1	-24%	?	·	·	·	·
COC(=O)c1sccc1S(=O)(=O)N1CCC(n2c(CC3CCCC3)nc3cccnc32)CC1	-11%	-5%	·	·	·	·
COc1cc(NC(=O)c2ccc(NC(=O)N3CCSc4ncccc43)cc2)cc(OC)c1	-4%	-7%	·	15%[46.1 µM]	·	·
COc1cc(OC)c(C(=O)O/N=C(\N)c2ccccc2)cc1OC	·	·	29*	·	48*	·
COc1ccc(-c2nnc(SCC(=O)N3c4ccccc4Sc4ccccc43)o2)cc1	-11%	-2%	2	?	-3	-28%
COc1ccc(Cc2c(C)nn(-c3nc(C)c(C(=O)Nc4cccc(C(C)=O)c4)s3)c2C)cc1	-8%	?	·	6%[46.1 µM]	·	9%[46.1 µM]
COc1ccc(CCNc2cc(C)nc3c(-c4ccccc4OC)cnn23)cc1OC	-14%	-12%	11	-8%[46.1 µM]	-10	11µM*
Cc1ccc(C(=O)N2CCc3ccccc32)o1	-20%	-13%	57*	?	98*	?
COc1cccc(C(=O)/C=C/Nc2ccc(S(=O)(=O)Nc3ncccn3)cc2)c1	i	-11%	43*	8%	103*	3%
CCOC(=O)[C@@H]1[C@H]2COc3ccccc3[C@@H]2N2C(=O)N(c3ccc(Br)cc3)C(=O)[C@@]12C	i	-8%	·	·	·	·
C=CCS/C(N)=N\N=C\c1c(O)ccc2ccccc12	·	·	44*	·	114*	·
CCCN1CC=C2C(C#N)=C(N)C(C#N)(C#N)C(c3cccc(OC)c3OC)C2C1 (configuration not stated)	i	1%	13	-12%	-3	-2%
CCCSc1ncc(Cl)c(C(=O)Nc2c(C(=O)Nc3ccc(C)cc3)oc3ccccc23)n1	-12%	-5%	·	8%[46.1 µM]	·	10%[46.1 µM]
COc1ccc(-n2nc3cc(C)c(NC(=O)C(C)C)cc3n2)cc1	·	·	36*	·	69*	0%
CC(=NC1CCCC1)c1c(C)[nH]n(-c2nc3ccccc3s2)c1=O	-23%	-19%	40*	?	75*	?
Oc1c(C=NCc2ccncc2)sc2ccccc12	0%	-7%	47*	21%	84*	13%
O=C(/C=C/N1CCOCC1)c1cc2ccccc2o1	·	13%	27*	-27%	71*	?
Clc1ccc(OCc2nnc3n2CCCCC3)c(Cl)c1	·	·	28*	·	56*	·
C=CCn1c(SCC(=O)c2ccc(CNC(C)=O)o2)nc2ccccc2c1=O	·	1.3µM*	1	6%	-3	-20%
O=C(CS(=O)(=O)c1ccc(F)cc1)NCCS(=O)(=O)c1ccccc1	·	·	1	·	-6	·
Cc1cc(C)c(S(C)(=O)=O)c(N(C)N)n1	i	0%	6	0%[46.1 µM]	-1	-12%[46.1 µM]
CCN(CC)C(=O)c1cc2c(=O)c3cc(Cl)ccc3oc2nc1C	17%	15%	14	4%	14	28%[46.1 µM]
COc1cc(Cl)c(C)cc1NC(=O)c1cccc(OC)c1OC	i	-21%	30*	-1%[46.1 µM]	49	?
O=C(Nc1nonc1-c1ccc(Cl)cc1)c1ccccc1	?	-15%	6	-10%	-12	18%[14.2 µM]
O=C(NCCc1nnc2n1CCN(Cc1ccc3c(c1)CCO3)CC2)c1ccco1	-8%	-9%	·	·	·	·
CC(C)CC(OC(=O)c1nsc(Cl)c1Cl)C(=O)NC1CCCC1 (configuration not stated)	0%	-10%	-1	3%	-3	13%[46.1 µM]
CCOc1ccc(NC(=S)/C(=C(\[O-])c2ccc(C)c([N+](=O)[O-])c2)[n+]2ccccc2)cc1	·	-16%	33*	-2%	41*	15%[46.1 µM]
O=C(Nc1cccc2nsnc12)c1cccs1	·	·	35*	?	99*	29%
